± gives the standard deviation.
Columns and labels:
Settings in all cases: modulator concentration 10 µM
[1] = test system: RAW-Dual (murine macrophage reporter line); assay: NF-kB reporter (SEAP) activity fold change vs agonist alone; higher = enhanced NF-kB activity
In short: (§1)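 RAW-Dual murine macrophage reporter cells were seeded at 50 000 per well in 384-well plates and pre-incubated 1 hour at 37 °C with compound pin-transferred to 10 μM final. After 1 hour, a PRR agonist was added and cells incubated overnight. Supernatant NF-κB (SEAP, QUANTI-Blue, 620 nm absorbance) and IRF (Lucia luciferase, QUANTI-Luc, luminescence) signals were divided by the mean agonist-only control on the same plate to give fold change. Two replicate plates were averaged, with errors by propagation.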

[2] = test system: RAW-Dual (murine macrophage reporter line); assay: IRF reporter (Lucia luciferase) activity fold change vs agonist alone; higher = enhanced IRF activity
In short: as §1

[3] = test system: RAW-Dual (murine macrophage reporter line); assay: viability score (confluency relative to resting cells, overnight) (fraction); higher = more viable, active = viable (0.7 or more)
In short: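 Compound was added at a final 10 μM to RAW-Dual macrophages in 384-well plates and left overnight. Confluency was imaged with IncuCyte, and two masks were generated in IncuCyte software over all imaged wells. Each viability score is confluency relative to resting cells, and a compound met the cutoff only when both masks were above 70% of resting cells.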

[4] = agonist: CpG ODN 1826 0.5 ug/mL

SMILES	NF-kB reporter [1, 4]	NF-kB reporter ([1]; agonist: LPS 0.1 ug/mL)	NF-kB reporter ([1]; agonist: MPLA […])	IRF reporter ([2]; agonist: 3'3'-cGAMP 10 ug/mL)	IRF reporter ([2]; agonist: LPS 0.1 ug/mL)	IRF reporter ([2]; agonist: MPLA […])	viability score [3]
COc1ccc(-c2cc(C(F)F)nn2-c2ccc(S(N)(=O)=O)cc2)cc1F	0.989 ± 0.29	0.98 ± 0.05	0.993 ± 0.068	0.935 ± 0.052	1.3 ± 0.24	1.23 ± 0.18	0.998 (active)
Cc1cc(C)n(C2CC(=O)N(c3ccccc3)C2=O)n1 (centres undefined)	1.04 ± 0.08	0.926 ± 0.1	1.21 ± 0.2	1.05 ± 0.04	1.31 ± 0.25	1.42 ± 0.21	1.02 (active)
CCc1c(C)c2ccc(OCC(C)=O)c(C)c2oc1=O	0.936 ± 0.21	0.984 ± 0.098	0.938 ± 0.098	0.942 ± 0.068	1.27 ± 0.3	1.2 ± 0.13	0.991 (active)
CN1CCN(CC(O)Cn2c3ccccc3c3ccccc32)CC1.O=C(O)C(=O)O (centres undefined)	0.964 ± 0.074	0.946 ± 0.1	0.983 ± 0.093	0.609 ± 0.02	1.39 ± 0.19	1.45 ± 0.23	1.01 (active)
Cc1cc(C)nc(NS(=O)(=O)c2ccc(NC(=O)C=Cc3cccc4ccccc34)cc2)n1	1.14 ± 0.091	1.14 ± 0.083	1.17 ± 0.091	0.248 ± 0.026	1.21 ± 0.12	1.04 ± 0.17	0.956 (active)
O=C(COc1cccc2ccccc12)NCc1ccncc1	0.804 ± 0.069	1.1 ± 0.06	1.02 ± 0.12	0.981 ± 0.052	1.34 ± 0.12	1.06 ± 0.098	1.01 (active)
O=C(C=Cc1ccc2c(c1)OCO2)NCc1ccccn1	0.994 ± 0.16	1.08 ± 0.089	0.897 ± 0.069	0.933 ± 0.041	1.27 ± 0.27	1.28 ± 0.15	0.994 (active)
O=C(Nc1ccc([N+](=O)[O-])cc1Cl)c1cc(Cl)ccc1O [Prestw-40]	1.12 ± 0.28	0.92 ± 0.052	0.938 ± 0.068	0.873 ± 0.064	1.12 ± 0.24	0.832 ± 0.13	1.01 (active)
Cc1c(OCc2ccc(Cl)cc2)ccc2c(C(F)(F)F)cc(=O)oc12	0.758 ± 0.059	0.94 ± 0.048	1.11 ± 0.17	0.802 ± 0.042	1.06 ± 0.062	1.07 ± 0.094	1.02 (active)
CC12CC3CC(C1)CC(CC(=O)O)(C3)C2	1.02 ± 0.18	1.04 ± 0.12	0.994 ± 0.17	0.907 ± 0.029	1.09 ± 0.11	1.3 ± 0.3	0.526 (inactive)
Nc1ncn([C@H]2C[C@H](O)[C@@H](CO)O2)c(=O)n1	1.3 ± 0.11	0.995 ± 0.054	1.15 ± 0.061	1.84 ± 0.32	1.09 ± 0.048	1.39 ± 0.27	0.963 (active)
COc1ccc(C=CC(=O)Nc2ccc([N+](=O)[O-])cc2)cc1Br	1.06 ± 0.17	0.991 ± 0.14	0.905 ± 0.11	0.996 ± 0.044	1.28 ± 0.18	1.43 ± 0.42	1.01 (active)
COCCOC(=O)C1=C(C)NC(C)=C(C(=O)OC/C=C/c2ccccc2)C1c1cccc([N+](=O)[O-])c1 (centres undefined)	0.743 ± 0.078	0.787 ± 0.037	0.938 ± 0.09	1 ± 0.057	1.18 ± 0.088	1.17 ± 0.1	1.01 (active)
CC(C)C(=O)c1c(C(C)C)nn2ccccc12	1.59 ± 0.12	1.2 ± 0.086	1.21 ± 0.032	0.808 ± 0.076	0.938 ± 0.031	0.926 ± 0.088	0.957 (active)
Cc1ccc(CSc2nc3sc4c(c3c(=O)n2-c2ccccc2)CC(C)(C)OC4)c(C)c1	0.984 ± 0.093	1.06 ± 0.075	0.91 ± 0.054	1.05 ± 0.039	1.41 ± 0.12	1.1 ± 0.21	1.02 (active)
COc1ccc2cc(Br)ccc2c1CC(=O)O	0.759 ± 0.06	0.954 ± 0.045	1.01 ± 0.087	0.918 ± 0.043	1.29 ± 0.076	1.33 ± 0.19	1.02 (active)
COc1ccc(Cl)c(Nc2nc3ccccc3nc2NS(=O)(=O)c2cccc(NC(=O)C(C)(C)N)c2)c1	0.841 ± 0.23	1.05 ± 0.12	1.11 ± 0.087	0.221 ± 0.013	1.21 ± 0.13	1.32 ± 0.3	0.592 (inactive)
CCOC(=O)c1cc(-c2ccccc2)sc1NC(=O)C(C)(C)C	0.798 ± 0.068	0.907 ± 0.055	1.2 ± 0.17	0.945 ± 0.055	1.3 ± 0.093	1.44 ± 0.17	1.02 (active)
NC(=NOC(=O)c1ccc2nsnc2c1)c1ncon1	1.04 ± 0.17	0.965 ± 0.084	0.905 ± 0.088	0.922 ± 0.035	1.05 ± 0.11	1.18 ± 0.12	0.996 (active)
COc1cc2c(cc1OC)C1C(=O)c3ccc4c(c3OC1CO2)C=CC(C)(C)O4 (centres undefined)	0.92 ± 0.071	0.99 ± 0.096	1.55 ± 0.14	0.853 ± 0.04	1.62 ± 0.26	2.12 ± 0.42	0.986 (active)
Cc1ccc(=O)n(-c2ccccc2)c1	0.979 ± 0.079	0.981 ± 0.098	0.968 ± 0.038	0.979 ± 0.077	0.975 ± 0.13	0.976 ± 0.092	1 (active)
CC1=NN(c2ccc(C)cc2)C(=O)C1=Cc1c(C)nn(-c2ccc(C)cc2C)c1O	1.03 ± 0.08	0.922 ± 0.089	1.02 ± 0.096	0.986 ± 0.046	1.21 ± 0.2	1.26 ± 0.19	1.03 (active)
COc1cc(C2CC3CC2C(C)C3(C)C)ccc1O (centres undefined)	0.638 ± 0.098	0.716 ± 0.052	0.773 ± 0.078	0.926 ± 0.031	1.01 ± 0.14	1.34 ± 0.22	1.01 (active)
CN(C)CCOC(=O)COc1ccc(Cl)cc1.Cl	1.11 ± 0.084	1.09 ± 0.088	1.01 ± 0.038	0.882 ± 0.076	0.963 ± 0.043	0.964 ± 0.08	0.999 (active)
CC(Sc1ccc(Cl)cc1)C(=O)NCc1cccnc1 (centres undefined)	1.07 ± 0.09	0.846 ± 0.065	1.08 ± 0.2	0.846 ± 0.031	0.905 ± 0.058	0.741 ± 0.14	0.992 (active)
CCOc1ccc(N=Cc2c(Nc3ccc(OCC)cc3)nc3ccccn3c2=O)cc1	1.17 ± 0.13	0.984 ± 0.13	1.19 ± 0.17	0.855 ± 0.051	1.23 ± 0.14	1.41 ± 0.23	1.04 (active)
CC(=O)N1CC(C(=O)Nc2ccc(Br)c(C)c2)C1	1.05 ± 0.071	0.996 ± 0.082	0.973 ± 0.053	0.988 ± 0.035	1.03 ± 0.048	0.909 ± 0.089	0.997 (active)

Reference: the supplement of paper PMC10646978
